In PubChem BioAssay (NCI):
About 83,000 compounds went through this panel and 20% of them were active in at least one assay; those are over-represented in the sample as a whole.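 Treatment: one concentration, 48 hours, 96-well format. Scoring: percent growth, with anything below 10 considered active.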 Activity calls are given as the source filed them.

tested on: EKVX NSCLC; assay: NCI-60 one-dose screen, 48 h (100 = growth as untreated, 0 = no growth, -100 = all killed); details: 10 µM unless noted

**Q.** Which growth does the source give for `COC(=O)c1ccc(CSc2nnc(-c3ccncc3)o2)cc1` here?
**A.** The growth was 101% (inactive).

**Q.** Which growth does the source give for `N#C/C(=C\c1ccc2c(c1)OCO2)n1nnc2ccccc21` here?
**A.** Its growth is 23% (inactive).

**Q.** With `O=C(NC(=S)Nc1ccc(-c2nc3ccccc3[nH]2)cc1)c1ccc2ccccc2c1` as the compound, how does the growth read?
**A.** The growth was 58.2% (inactive).

**Q.** With `COc1cc2c(c(OC)c1OC)C(=O)/C(=C/c1cc(C)c(O)c(C)c1)S2` as the compound, how does the growth read?
**A.** The growth was 43.9% (inactive).

**Q.** With `COc1ccc(-c2cc(-c3ccc(Nc4nc(Nc5ccccc5)nc(Nc5ccc(Cl)cc5)n4)cc3)nc(N)c2C#N)cc1` as the compound, how does the growth read?
**A.** Its growth is 18.7% (inactive).

**Q.** `Cc1c(Cl)cccc1NS(=O)(=O)c1ccccc1` was tested. Which growth did it give?
**A.** The growth was 114% (inactive).

**Q.** How did the growth turn out when `CCn1c(Sc2nnc(NC(C)=O)s2)nc2c1c(=O)n(C)c(=O)n2C` was run?
**A.** The growth was 88.3% (inactive).

**Q.** How did the growth turn out when `NS(=O)(=O)c1cn(-c2ncnc3nc[nH]c23)ccc1=O` was run?
**A.** The growth was 97.8% (inactive).

**Q.** For `CN1C(=O)CCC(N2C(=O)c3cccc(NCCOCCOCCNC(=O)c4cc5c(o4)C(=O)c4ccccc4C5=O)c3C2=O)C1=O` (stereo not given), which growth is on record?
**A.** The growth was 9.9% (active).

**Q.** How did the growth turn out when `COc1ccc(Nc2ncc(Br)c(NCCCNC(=O)C3CCC3)n2)cc1` was run?
**A.** Its growth is 37.2% (inactive).

**Q.** For `COc1ccccc1NC(=O)Nc1ccc(-c2nc3ccccc3o2)cc1`, which growth is on record?
**A.** The growth was 92.8% (inactive).

**Q.** Which growth does the source give for `N#C/C=C(\c1ccc([N+](=O)[O-])cc1)n1nnc2cc(Cl)c(Cl)cc21` here?
**A.** Its growth is 38.6% (inactive).

**Q.** Which growth does the source give for `O=C(c1ccccc1)c1ccc(N2C(=O)C3C4c5ccccc5C(/C=C/C(=O)c5ccccn5)(c5ccccc54)C3C2=O)cc1` (stereo not given) here?
**A.** Its growth is 27.9% (inactive).

**Q.** For `Cc1cc(-c2ccc(N(C)C)cc2)c2sc(=O)[nH]c2n1`, which growth is on record?
**A.** The growth was 77.5% (inactive).

**Q.** With `N#Cc1c(NC(=O)c2ccccc2I)sc2c1CCCC2` as the compound, how does the growth read?
**A.** Its growth is 48.5% (inactive).

**Q.** How did the growth turn out when `C[C@@H]1CC[C@@H]2[C@@H]1[C@H](OC(=O)/C=C/c1ccccc1)[C@]1(CCCOCCOCCOCCOC(=O)CCCC[C@@H]3SC[C@@H]4NC(=O)N[C@@H]43)C[C@@H](OC(=O)CO)[C@@]2(C)O1` was run?
**A.** Its growth is 101% (inactive).

**Q.** With `CCn1c(Sc2nnc(NC(=O)CCN3CCCC3)s2)nc2c1c(=O)n(C)c(=O)n2C` as the compound, how does the growth read?
**A.** Its growth is 99.3% (inactive).

**Q.** How did the growth turn out when `Cl.Fc1c[c-]c(-c2ccccn2)c(F)c1.[Pt].c1ccc([PH+](C[PH+](c2ccccc2)c2ccccc2)c2ccccc2)cc1` was run?
**A.** Its growth is -84.4% (active).

**Q.** Which growth does the source give for `CCCCCCCC/C=C/CCCCCCCC1=NCC[N+]1(CCO)CCO` here?
**A.** Its growth is 76.4% (inactive).

**Q.** `CCOC(=O)N1CCc2c(sc3c2C(=O)N[C@H](c2ccc(OC)cc2)N3)C1` was tested. Which growth did it give?
**A.** Its growth is 101% (inactive).

**Q.** Which growth does the source give for `CCOc1ccc(-c2nc3ccc(-c4nc5ccc(N6CCN(C)CC6)cc5[nH]4)cc3[nH]2)cc1OCC` here?
**A.** Its growth is 50.2% (inactive).

**Q.** `O=C(NCCN1CCC(O)CC1)c1cc2c(o1)C(=O)c1ccccc1C2=O` was tested. Which growth did it give?
**A.** The growth was -76.8% (active).

**Q.** With `Cl.Fc1c[c-]c(-c2ccccn2)c(F)c1.[Pt].c1ccc([PH+](c2ccccc2)c2ccccc2[PH+](c2ccccc2)c2ccccc2)cc1` as the compound, how does the growth read?
**A.** The growth was -94.8% (active).

**Q.** How did the growth turn out when `O=C(NCCOCCOCCOCCNC(=O)c1cc2c(o1)C(=O)c1ccccc1C2=O)NC12CC3CC(CC(C3)C1)C2` was run?
**A.** The growth was -4.03% (active).

**Q.** With `COc1ccc(/C=C(\C#N)n2nnc3ccccc32)cc1` as the compound, how does the growth read?
**A.** The growth was 24.1% (inactive).
